Compound activity (PubChem BioAssay)
TrxR1 substrate: rat thioredoxin reductase 1 substrate activity; O89049; 390,000 tested, 0.01% active; purified TrxR1 substrate turnover, NADPH consumption readout; Potency, µM (doses to about 114 µM), without a hit: at the highest dose activity change, negative = substrate turnover; AID 588456; also: potency is read from the fitted curve at half-maximal effect; nearly all actives have a fitted effect of over 50% in size
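Rat TrxR1, dispensed at 90 nM, was prereduced with 400 uM NADPH (final) for 5 min at ~22 deg C, then incubated with compound 15 min before 400 uM selenite. A first-read NADPH fluorescence drop versus no-compound background flagged substrates.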
Pin1 inhibitor: blocks the human prolyl isomerase Pin1 | 390,000 tested, 0.009% active | Pin1 FP peptide displacement, HiFluor488, 10 min | Potency, µM (doses to about 115 µM), for inactives: at the highest dose activity, negative = inhibition, actives largely listed as inhibitors | Q13526; active = well fitted inhibition curve with a large enough effect in the polarisation, with a control signal flat, not every such curve was filed as active; inconclusive = small, poorly fitted or top-dose-only effect, or effect the other way, or a change in a side signal; inactive = no such curve, though single readings can be large or run the other way; the % refers to the polarisation; also: potency is read from the fitted curve at half-maximal effect
Target sequence (Q13526 whole entry, looked up): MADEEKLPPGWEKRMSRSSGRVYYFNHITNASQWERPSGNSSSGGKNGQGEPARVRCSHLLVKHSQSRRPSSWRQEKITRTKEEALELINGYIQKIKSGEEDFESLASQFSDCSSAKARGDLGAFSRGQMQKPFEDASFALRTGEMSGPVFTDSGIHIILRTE
Giardia killer: kills Giardia lamblia; Giardia lamblia trophozoite viability; AID 540267; activity change, % at 7.66 µM, hits read low; 340,000 tested, 0.15% active; in the data active = activity change below about -80%; inconclusive = between about -30% and that limit;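 also: parasites exposed to compound for two days anaerobically before the ATP read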
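ATP-content bioluminescence gauges trophozoite survival. Cells (100/well) receive compound and incubate anaerobically for 48 hrs at 37 deg C; detection reagent follows for 15-30 min at room temperature.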
GALK inh: blocks human galactokinase activity; P51570; Purified GALK, Kinase-Glo residual ATP luminescence; Potency, µM (top dose mostly 57.5 µM), for the others: at the highest dose activity change, negative = inhibition, hits mostly inhibitors; 270,000 tested, 0.007% active; also: potency is read from the fitted curve at half-maximal effect
Target sequence (P51570 whole entry, looked up): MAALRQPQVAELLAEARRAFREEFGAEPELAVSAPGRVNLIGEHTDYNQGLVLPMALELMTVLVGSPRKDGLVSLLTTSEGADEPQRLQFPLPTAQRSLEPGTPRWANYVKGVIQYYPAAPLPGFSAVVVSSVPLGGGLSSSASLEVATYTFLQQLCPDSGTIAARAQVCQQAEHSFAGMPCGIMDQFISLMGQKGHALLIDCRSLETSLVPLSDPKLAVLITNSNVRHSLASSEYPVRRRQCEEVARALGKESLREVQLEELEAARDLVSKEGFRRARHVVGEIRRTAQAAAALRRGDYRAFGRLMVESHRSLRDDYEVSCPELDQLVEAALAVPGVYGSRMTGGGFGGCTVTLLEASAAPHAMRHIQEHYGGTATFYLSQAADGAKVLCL
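Quantitative HTS: GALK 5 nM, ATP 35 uM, galactose 100 uM, 1 h room temperature, then luciferase-based ATP detection.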
GCN5L2 inh: inhibitors of human GCN5L2 histone acetyltransferase | Potency, µM (doses to about 58.9 µM), without a hit: at the highest dose activity change, negative = inhibition, usual class: inhibitors | GCN5L2 HAT assay, ThioGlo1 CoA-SH fluorescence | 390,000 tested, 0.21% active | Q92830; also: potency is read from the fitted curve at half-maximal effect
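Fluorescence readout, Ex340nm/Em540nm: ThioGlo1 (50uM final) reacts with free CoA thiol released as 20nM GCN5L2 acetylates H3(1-25) peptide (75uM) using acetyl-CoA (70uM). Compound and enzyme sat 15 min beforehand; 20 min room-temperature reaction.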
TrxR1 inh: inhibitors of rat thioredoxin reductase 1. Potency, µM (highest dose often 114 µM), inactives show at the top dose activity change, negative = inhibition, usual class: inhibitors. 390,000 tested, 1% active. AID 588453. O89049. recombinant rTrxR1, NADPH fluorescence consumption, selenite substrate; also: potency is read from the fitted curve at half-maximal effect; nearly all actives have a fitted effect of over 65% in size
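Rat TrxR1 (90 nM in the dispensed reagent) was pre-reduced with 400 uM NADPH for 5 min at room temperature, then incubated with compound for 15 min. After 400 uM selenite was added, NADPH fluorescence (Ex 340/Em 450 nm) was followed for 8 min.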
* marks the source's active call; other numbers are inactive results; ? = inconclusive; . = not tested or not shown; ! = not confirmed by another sample; [ ] = remark or other dose. Most compounds without a hit are left out; they make up all but 1.3% or so of the library. Unless noted, calls follow the shape of the dose curve; as a rule, active = well fitted curve in the direction sought with a large enough effect; inconclusive = small, poorly fitted or top-dose-only effect, or another doubt; inactive = no such curve, though single readings can be large; an effect the other way counts as inactive or inconclusive. % is scaled to controls: 0 for no effect and ±100 for the full control effect.

SMILES	TrxR1 substrate	Pin1 inhibitor	Giardia killer	GALK inh	GCN5L2 inh	TrxR1 inh
O=C(Nc1ccc(N2CCN(c3ccc(F)cc3)CC2)c(C(=O)O)c1)c1ccccc1F	3%[57.1 µM]	-3%	.	.	1%	8%[57.1 µM]
Cc1ccc(C(=O)n2c(N)nc3ccccc32)cc1	8%	-3%	-81*	14%	-5%	20%
CCOc1cc(/C=C2\C(=O)N(Cc3ccco3)C(C)=C2C(=O)OC)ccc1O	-9%	-14%	1	-1%	-1%	22µM*
O=C(O)c1ccccc1-c1c2cc(I)c(=O)c(I)c-2oc2c(I)c(O)c(I)cc12	-10%	?	-5	.	11µM*	-24%
O=C(NC1CCCCC1)c1nn2c(C(F)(F)F)cc(-c3ccco3)nc2c1Br	5%[57.1 µM]	17%	2	0%	-10%	-21%[57.1 µM]
O=C(NNC(=O)c1ccccc1F)C1=NN(c2ccccc2)C(=O)CC1	9%	0%	6	.	-16%	26%
CCCS(=O)(=O)c1c(S(=O)(=O)CCC)c2c(N)cccn2c1C(=O)OC	-4%	?	-26	5%	-5%	7.9µM*
C1=Cc2ccccc2/C1=C\c1cc[cH-]c1.[Fe+2].c1cc[cH-]c1	2%	.	.	.	.	3.2µM*
CCN1C(=O)[C@H]2[C@@H](c3ccc(C)cc3)N3C(=O)N(c4ccc(OC)cc4)C(=O)[C@@]3(CC)[C@H]2C1=O	8%[57.1 µM]	6%	33	.	0%	8%[57.1 µM]
O=C(/C=C/c1ccco1)N1CCc2ccccc21	-12%	-1%	?	-2%	-3%	56µM*
COc1ccc(OC)c(/C=C/C(=O)N2C(=O)c3cccc(N)c3C2=O)c1	0%	-9%	-2	-2%	-18%	-34%
CC1NC(=O)c2ccccc2-n2c1nc1cc(F)ccc1c2=O (stereo not given)	.	.	.	.	3%	.
O=C1/C(=C\c2ccc([N+](=O)[O-])cc2)CCc2ccccc21	5%	0%	-91*	.	-2%	28%
COc1ccc(C(C)=O)cc1COC(=O)CCNS(=O)(=O)c1ccc(C(C)=O)cc1	-9%	-3%	12	7%	-23%	40µM*
CCOC(=O)/C=C1\CN(Cc2cc(OC)c(OC)c(OC)c2)S(=O)(=O)c2ccc(C(F)(F)F)cc21	0%[57.1 µM]	44%	1	.	-9%	50µM*!
CC(=O)Nc1ccc(S(=O)(=O)N2CCCN(S(=O)(=O)c3ccc4c(c3)OCCO4)CC2)cc1	.	2%	.	.	.	.
Cn1c(NCc2cccc(Cl)c2)nc2ccccc21	-1%	2%	.	.	0%	-2%
CC1(C)Cc2noc(N)c2C(C)(C)N1O	4%	-14%	21	-2%	-17%	1.6µM*
COc1ccc(C(=O)CCN2CCN(c3ccc(OC)cc3)CC2)cc1	-5%[57.1 µM]	4%	9	.	1%	2.8µM*
Cn1nnnc1Sc1ncnc2scc(-c3cccc(Cl)c3)c12	.	-9%	.	.	.	.
CC(C)(C)n1ncc2c(=O)n(Cc3ccc(F)cc3F)cnc21	-4%	.	.	.	.	10%
O=C(O)/C=C/C(=O)Nc1ccccc1C(=O)Nc1ccccc1	-2%	-4%	-6	0%	-9%	40µM*
O=C(O)C1(C(=O)O)CCC1.[NH2-].[NH2-].[Pt+2]	.	.	.	.	20µM*	.
Cc1nc2cc(Cl)c(Cl)cc2n1CCCO	-1%[57.1 µM]	-1%	19	2%	-6%	4%[57.1 µM]
O=C(CSCC(=O)OCn1nnc2ccccc2c1=O)Nc1ccc(Cl)cc1	1%	8%	4	-2%	-3%	18µM*
SMILES	TrxR1 substrate	Pin1 inhibitor	Giardia killer	GALK inh	GCN5L2 inh	TrxR1 inh
O=C(c1cc2cc(Cl)ccc2[nH]1)N1CCN(c2ccccc2F)CC1	4%	2%	-15	1%	0%	9%
CC[C@H](C)[C@H](NC(=O)[C@H](Cc1ccc(O)cc1)NC(=O)[C@H](CCCNC(=N)N)NC(=O)[C@H](CCCNC(=N)N)NC(=O)[C@H](CC(C)C)NC(=O)[C@H](CC(=O)O)NC(=O)[C@H](C)NC(=O)[C@H](C)NC(=O)[C@H](Cc1ccc(O)cc1)NC(=O)[C@H](CCC(N)=O)NC(=O)[C@H](C)NC(=O)[C@H](CCSC)NC(=O)[C@H](CCC(N)=O)NC(=O)[C@H](CCC(=O)O)NC(=O)[C@@H]1CCCN1C(=O)[C@@H](NC(=O)[C@H](C)NC(=O)[C@H](CC(N)=O)NC(=O)[C@H](CC(=O)O)NC(=O)CNC(=O)[C@@H]1CCCN1C(=O)[C@H](Cc1ccc(O)cc1)NC(=O)[C@@H](NC(=O)[C@@H]1CCCN1C(=O)[C@H](CCC(=O)O)NC(=O)[C@H](CC(C)C)NC(=O)[C@@H]1CCCN1C(=O)[C@H](C)N)C(C)C)[C@@H](C)O)C(=O)N[C@@H](CC(N)=O)C(=O)N[C@@H](CCSC)C(=O)N[C@@H](CC(C)C)C(=O)N[C@H](C(=O)N[C@@H](CCCNC(=N)N)C(=O)N1CCC[C@H]1C(=O)N[C@@H](CCCNC(=N)N)C(=O)N[C@@H](Cc1ccc(O)cc1)C(N)=O)[C@@H](C)O	.	.	.	.	50%	.
Cc1cc(C)cc(N2C(=O)CC(Sc3ccccc3C(=O)O)C2=O)c1 (stereo not given)	6%[57.1 µM]	-3%	-6	8%	-7%	-83%
O=C(c1ccccc1O)N(Cc1ccco1)Cc1cccs1	.	-16%	.	.	.	.
COc1ccc(C(=O)C(CCCCC(CN(C)C)C(=O)c2ccc(OC)cc2)CN(C)C)cc1 (stereo not given)	-1%	-9%	11	.	-8%	-19%
[O-][N+]12CCCc3cccc(c31)CCC2	11%	.	.	.	.	2%
CSC1=C(C#N)C(c2ccccc2Cl)C2=C(N1)c1ccccc1C2=O (stereo not given)	-6%	10%	9	.	-8%	50µM*
COc1ccc(NS(=O)(=O)c2ccccc2)cc1NS(=O)(=O)c1ccccc1	.	-9%	.	.	.	.
COc1ccc(C(=O)n2nc(-c3ccco3)nc2NCc2cccs2)cc1	-1%	-2%	.	.	-18%	22µM*
COc1cccc(/C=N/N2C(=O)CSC2=S)c1O	-13%	52%	?	.	-10%	18µM*
Cc1ccc(NC(=O)Cn2c(=O)n(Cc3ccc4c(c3)OCO4)c(=O)c3ccc(C(=O)NC4CCCCC4)cc32)c(C)c1	13%	7%	.	.	-7%	40%
N#CCCN(C(=O)COC(=O)c1nc(Cl)ccc1Cl)c1ccccc1	-9%	-1%	-1	.	3%	-7%
CN(C)S(=O)(=O)c1ccc(C(=O)Oc2cc(=O)[nH]c3ccccc23)cc1	3%	1%	-3	5%	-5%	14µM*
O=C(OCC#CCSc1nnc(-c2cccc3ccccc23)o1)c1sc2ccccc2c1Cl	.	8%	.	.	.	.
COc1ccc(CCC(=O)NCCc2csc(-c3ccc(C(F)(F)F)cc3)n2)cc1	13%[57.1 µM]	0%	.	.	-5%	33%[57.1 µM]
CC(C)C(NC(=O)c1ccccc1)C(=O)OCC(=O)N1CCCC1 (stereo not given)	-2%	-2%	0	.	-5%	13%
COc1ccc(-c2nn(-c3ccccc3)cc2C(=O)N/N=C/c2ccc([N+](=O)[O-])o2)cc1	-3%	-2%	-86*	1%	2%	1%
Cc1cc(C)c(S(=O)(=O)N/N=C/c2ccc([N+](=O)[O-])o2)c(C)c1	-4%	-1%	?	1%	-38%	13µM*
Cc1ccc(C(=O)c2cn(Cc3ccccc3)c3nc(C)ccc3c2=O)cc1	1%	34%	.	.	-3%	-3%
N#C/C(=C\c1ccccc1)C(=O)NNS(=O)(=O)c1cccc([N+](=O)[O-])c1	-2%	?	-5	.	-25%	10µM*
CCCc1ccc(-c2cc(C(=O)N/N=C/c3ccc([N+](=O)[O-])o3)c3ccccc3n2)cc1	-9%	?	-94*	1%	-6%	0%
CCCOc1ccc(-c2nonc2NC(=O)COc2ccc(C)cc2)cc1OCCC	8%	-8%	.	.	-2%	11%
O=C(NC1CCCCC1)[C@@H]1CC=C[C@@H]2CCN(Cc3ccc(Cl)c(Cl)c3)C(=O)[C@@H]21	-6%	.	.	.	.	11%
Cc1cc(=O)oc2c3c(cc(OCC(=O)NCC(=O)N[C@H](C(=O)O)C(C)C)c12)OC(C)(C)CC3	605%	-2%	-10	-1%	-18%	-17%
